Data published in PubChem BioAssay AID652175 (National Center for Advancing Translational Sciences (NCATS), 2013).
Inconclusive results are not listed. Where a call stands in place of a potency, no number is given. Activity calls are given as the source filed them. The call rests on the fitted dose curve; in most records, active means well fitted inhibition curve with a large enough effect; inconclusive means small, poorly fitted or top-dose-only effect; inactive means no such curve, though single readings can be large or run the other way.

assay: qHTS Assay for Lipid Storage Modulators: S3 Assay against Probe and Analogs; conditions: Drosophila S3 cells, BODIPY lipid droplet fluorescence, 18-24 h, oleic acid added to induce droplets; series mostly up to 46.1 µM
Excerpt: Storing lipids as a reservoir for energy or the anabolism of elementary metabolites is a common feature of probably all cells and is conserved from bacteria to humans. The universal cellular lipid storage organelle is the so-called lipid storage droplet (LD). Although ubiquitous, LDs share a simple structure composed of a hydrophobic core that harbors the storage lipids, which is shielded by a droplet-specific phospholipid monolayer to which proteins are attached. The current model of LD biogenesis involves an incorporation of the lipid core into the membrane leaflets of the endoplasmic reticulum (ER) followed by a subsequent budding-like maturation of a LD, which ultimately pinches off. Once released, LD volume can increase by localized lipogenesis or fusion of existing droplets. Storage lipids are re-mobilized enzymatically by lipase activity. Lipase regulation in the adipocyte is heavily studied and involves multiple components including catecholamine signaling, the LD-associated proteins Perilipin and comparative gene identification-58 (CGI-58) and at least two lipases named hormone sensitive lipase (HSL) and adipocyte triglyceride lipase (ATGL). LD regulation outside of the adipocyte is poorly understood and only few components are known. However, there is an urgent need to learn more about ectopic fat depots as mislocalized storage of lipids, for example in the liver or muscle, is an eminent health problem associated with insulin resistance or the metabolic syndrome. We developed a laser-scanning cytometer assay to enable 1,536-well screening and combined the results of the small molecules screen with an RNAi database based on lipid storage. In this assay we tested analogs of the probe against the original qHTS assay, which involved drosophila melanogaster cells (S3), to see if these small molecules could disrupt lipid storage. NIH Molecular Libraries Probe Production Centers Network [MLPCN] NIH Chemical Genomics Center [NCGC] MLPCN Grant: MH085686 Assay Submitter (PI): Mathias Beller, Max-Planck-Institut fur Biophysikalische Chemie
qHTS was performed with embryonic Drosophila S3 cells (Bloomington Drosophila Genomics Resource Center [DGRC]). We dispensed 4 uL of cells at 1.25 x 10^6 cells/mL into LoBase Aurora COC 1,536-well plates (black walled, clear bottom) with a bottle-valve solenoid-based dispenser (Aurora) to obtain 5,000 cells/well. Triacsin C (Sigma-Aldrich T-4540), an inhibitor of long-chain fatty acyl CoA synthetase that blocks synthesis of triglycerides, was used as a positive control for lipid under-storage. A total of 23 nL of compounds dissolved in DMSO at different concentrations were transferred to the assay plates using a Kalypsys pin tool equipped with a 1,536-pin array containing 10-nL slotted pins (FP1S10, 0.457-mm diameter, 50.8 mm long; V&P Scientific). The final DMSO concentration was 0.46%. One microliter of oleic acid at 400 uM (Calbiochem, #4954) was added to induce lipid droplet formation in the cells, and the plates were lidded with stainless steel rubber gasket lined lids containing pinholes. After 18-24 h incubation at 25 0C and 95% humidity, 4 uL of the BODIPY lipid dye 493/503 (1:2000, Molecular Probes) and the Cell Tracker Red CMTPX dye (Life Technologies, # 34552) were added to the wells to stain lipid droplets and enumerate cell number, respectively. Fluorescence was detected by excitation of the fluorophores with a 488-nm laser on an Acumen Explorer (TTP Lab Tech). The total intensity in channel 1 (500-530 nm) reflected lipid droplet accumulation. Cells were detected using channel 3 (575-640 nm) with 5-um width and 100-um depth filters. The ratio of the total intensity in PMT channel 1 over total intensity of channel 3 was also calculated. Percent activity was computed relative to an internal control (100% inhibited lipid droplet deposition due to the presence of 20 uM Triacsin C), which was added to 32 wells/plate.

Structure (SMILES)	Potency
CCOc1ccc(CCNC(=O)c2cc3ccccc3n2Cc2ccccn2)cc1OCC	118 nM (active)
CCOc1ccc(CCNC(=O)c2ccc(C(=O)c3ccccc3)cc2)cc1OCC	inactive
CCOc1ccc(CCNC(=O)c2cc3ccccc3n2Cc2cccc(C)n2)cc1OCC	13.2 nM (active)
CCOc1ccc(CCNC(=O)c2ccc(Oc3ccccc3)cc2)cc1OCC	inactive
CCOc1ccc(CCNC(=O)c2cc3sccc3n2CCN(C)C)cc1OCC	2350 nM (active)
CCOc1ccc(CCNC(=O)c2cc3cnccc3n2Cc2cccc(C)n2)cc1OCC	inactive
CCOc1ccc(CCNC(=O)c2cc3ccncc3n2Cc2cccc(C)n2)cc1OCC	inactive
CCOc1ccc(CCNC(=O)c2cc3ccccc3n2CCN2CCOCC2)cc1OCC	inactive
CCOc1ccc(CCNC(=O)c2cc3ccccc3n2Cc2cccc(C)c2)cc1OCC	3.3 nM (active)
CCOc1ccc(CCNC(=O)c2cc3sccc3n2Cc2ccc(F)cc2F)cc1OCC	16.6 nM (active)
CCOc1ccc(CCNC(=O)c2ccccc2)cc1OCC	inactive
